Test results: ChEMBL document CHEMBL1961873, “Compounds: GSK PKIS; Assays: Nanosyn kinase panel” (2012)
Several values for one entry are separate records, joined by “and”; a condition that tells them apart may be missing. Equal values may be shown once.

How the values were obtained:
[1] = target: High affinity nerve growth factor receptor (Homo sapiens) (UniProt P04629); conditions: at 1 µM;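 further: each value is the mean percent inhibition of TRKA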
[2] = target: BDNF/NT-3 growth factors receptor (Homo sapiens) (UniProt Q16620); conditions: at 0.1 µM
[3] = target: BDNF/NT-3 growth factors receptor (Homo sapiens) (UniProt Q16620); conditions: at 1 µM
[4] = target: NT-3 growth factor receptor (Homo sapiens) (UniProt Q16288); conditions: at 0.1 µM
[5] = target: NT-3 growth factor receptor (Homo sapiens) (UniProt Q16288); conditions: at 1 µM
[6] = target: T1, Tyrosine-protein kinase TXK (Homo sapiens) (UniProt P42681); conditions: at 0.1 µM
T1 sequence (whole entry): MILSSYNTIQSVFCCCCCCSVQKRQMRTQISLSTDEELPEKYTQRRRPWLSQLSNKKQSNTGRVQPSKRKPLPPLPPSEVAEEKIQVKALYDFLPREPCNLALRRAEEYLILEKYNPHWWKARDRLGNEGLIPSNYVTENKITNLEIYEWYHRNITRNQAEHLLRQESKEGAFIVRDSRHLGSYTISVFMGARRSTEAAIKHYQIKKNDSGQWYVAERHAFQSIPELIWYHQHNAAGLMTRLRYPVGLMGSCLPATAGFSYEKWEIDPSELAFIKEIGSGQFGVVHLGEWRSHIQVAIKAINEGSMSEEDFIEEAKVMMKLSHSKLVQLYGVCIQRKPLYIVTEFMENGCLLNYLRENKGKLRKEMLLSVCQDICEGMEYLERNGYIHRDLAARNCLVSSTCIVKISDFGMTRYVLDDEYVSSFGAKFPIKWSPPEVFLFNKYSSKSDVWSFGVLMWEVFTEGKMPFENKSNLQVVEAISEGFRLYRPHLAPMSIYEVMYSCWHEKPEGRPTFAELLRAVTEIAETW

[7] = target: T1, Tyrosine-protein kinase TXK (Homo sapiens); conditions: at 1 µM
[8] = target: Non-receptor tyrosine-protein kinase TYK2 (Homo sapiens) (UniProt P29597); conditions: at 0.1 µM;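 further: each value is a mean of the inhibition readings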
[9] = target: T2, Dual specificity protein kinase TTK (Homo sapiens) (UniProt P33981); conditions: at 1 µM;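 further: reported figures are mean TTK inhibition at 1 µM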
T2 sequence (whole entry): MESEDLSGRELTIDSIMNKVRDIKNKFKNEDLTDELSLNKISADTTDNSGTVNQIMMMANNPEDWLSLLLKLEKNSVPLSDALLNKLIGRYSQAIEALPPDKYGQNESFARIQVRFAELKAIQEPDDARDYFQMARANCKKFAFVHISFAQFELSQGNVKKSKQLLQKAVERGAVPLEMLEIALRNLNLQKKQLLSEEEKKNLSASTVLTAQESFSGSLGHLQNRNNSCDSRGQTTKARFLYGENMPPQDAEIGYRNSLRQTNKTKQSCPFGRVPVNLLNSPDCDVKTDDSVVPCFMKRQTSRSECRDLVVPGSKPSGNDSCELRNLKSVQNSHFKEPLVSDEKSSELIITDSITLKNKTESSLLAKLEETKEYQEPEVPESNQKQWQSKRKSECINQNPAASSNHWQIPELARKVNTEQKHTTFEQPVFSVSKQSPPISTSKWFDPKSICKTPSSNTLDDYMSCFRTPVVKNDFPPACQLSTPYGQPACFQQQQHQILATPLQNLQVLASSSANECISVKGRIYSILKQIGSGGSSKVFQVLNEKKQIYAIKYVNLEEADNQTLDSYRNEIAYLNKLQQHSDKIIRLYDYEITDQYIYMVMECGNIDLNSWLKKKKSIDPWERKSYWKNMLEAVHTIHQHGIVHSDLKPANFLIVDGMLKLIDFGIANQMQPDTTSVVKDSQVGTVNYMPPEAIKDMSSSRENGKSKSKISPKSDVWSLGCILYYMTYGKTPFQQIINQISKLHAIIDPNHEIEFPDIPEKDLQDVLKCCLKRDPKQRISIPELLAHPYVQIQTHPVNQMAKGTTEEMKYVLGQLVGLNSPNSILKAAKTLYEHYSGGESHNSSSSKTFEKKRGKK

[10] = target: T3, Aurora kinase A (Homo sapiens) (UniProt O14965); conditions: at 0.1 µM;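 further: each reported value is a mean percent inhibition of Aurora-A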
T3 sequence (whole entry): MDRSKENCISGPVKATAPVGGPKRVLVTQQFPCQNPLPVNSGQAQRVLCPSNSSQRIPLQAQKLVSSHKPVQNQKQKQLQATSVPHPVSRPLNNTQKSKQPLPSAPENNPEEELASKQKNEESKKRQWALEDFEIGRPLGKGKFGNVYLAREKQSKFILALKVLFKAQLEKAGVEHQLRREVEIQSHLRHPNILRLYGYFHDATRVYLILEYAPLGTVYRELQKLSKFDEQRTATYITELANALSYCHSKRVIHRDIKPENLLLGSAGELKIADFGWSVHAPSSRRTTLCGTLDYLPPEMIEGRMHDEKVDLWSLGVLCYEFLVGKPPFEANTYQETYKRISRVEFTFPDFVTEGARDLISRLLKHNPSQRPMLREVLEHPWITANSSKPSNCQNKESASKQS

Chain of High affinity nerve growth factor receptor (Homo sapiens) (P04629 33-796 limits assumed): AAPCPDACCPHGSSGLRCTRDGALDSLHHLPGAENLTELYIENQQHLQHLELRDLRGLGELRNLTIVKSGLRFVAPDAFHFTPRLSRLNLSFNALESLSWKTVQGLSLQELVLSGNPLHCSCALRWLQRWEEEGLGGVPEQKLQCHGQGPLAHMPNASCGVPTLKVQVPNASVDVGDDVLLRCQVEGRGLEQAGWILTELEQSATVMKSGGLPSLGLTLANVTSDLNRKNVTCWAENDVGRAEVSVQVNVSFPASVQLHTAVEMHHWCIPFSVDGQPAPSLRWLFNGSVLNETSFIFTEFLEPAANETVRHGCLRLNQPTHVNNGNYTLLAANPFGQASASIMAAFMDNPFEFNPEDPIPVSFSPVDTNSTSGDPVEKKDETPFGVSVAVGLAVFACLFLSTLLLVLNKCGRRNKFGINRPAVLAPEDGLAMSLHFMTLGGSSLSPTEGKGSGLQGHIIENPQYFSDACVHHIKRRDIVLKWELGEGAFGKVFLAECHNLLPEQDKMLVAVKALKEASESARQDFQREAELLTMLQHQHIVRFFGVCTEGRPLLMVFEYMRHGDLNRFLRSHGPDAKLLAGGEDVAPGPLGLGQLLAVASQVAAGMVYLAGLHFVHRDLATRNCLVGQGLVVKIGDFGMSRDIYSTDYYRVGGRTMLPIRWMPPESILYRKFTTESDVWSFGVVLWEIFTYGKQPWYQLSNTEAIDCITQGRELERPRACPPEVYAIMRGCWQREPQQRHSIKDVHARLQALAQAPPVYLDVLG
Chain of NT-3 growth factor receptor (Homo sapiens) (Q16288 32-839 limits assumed): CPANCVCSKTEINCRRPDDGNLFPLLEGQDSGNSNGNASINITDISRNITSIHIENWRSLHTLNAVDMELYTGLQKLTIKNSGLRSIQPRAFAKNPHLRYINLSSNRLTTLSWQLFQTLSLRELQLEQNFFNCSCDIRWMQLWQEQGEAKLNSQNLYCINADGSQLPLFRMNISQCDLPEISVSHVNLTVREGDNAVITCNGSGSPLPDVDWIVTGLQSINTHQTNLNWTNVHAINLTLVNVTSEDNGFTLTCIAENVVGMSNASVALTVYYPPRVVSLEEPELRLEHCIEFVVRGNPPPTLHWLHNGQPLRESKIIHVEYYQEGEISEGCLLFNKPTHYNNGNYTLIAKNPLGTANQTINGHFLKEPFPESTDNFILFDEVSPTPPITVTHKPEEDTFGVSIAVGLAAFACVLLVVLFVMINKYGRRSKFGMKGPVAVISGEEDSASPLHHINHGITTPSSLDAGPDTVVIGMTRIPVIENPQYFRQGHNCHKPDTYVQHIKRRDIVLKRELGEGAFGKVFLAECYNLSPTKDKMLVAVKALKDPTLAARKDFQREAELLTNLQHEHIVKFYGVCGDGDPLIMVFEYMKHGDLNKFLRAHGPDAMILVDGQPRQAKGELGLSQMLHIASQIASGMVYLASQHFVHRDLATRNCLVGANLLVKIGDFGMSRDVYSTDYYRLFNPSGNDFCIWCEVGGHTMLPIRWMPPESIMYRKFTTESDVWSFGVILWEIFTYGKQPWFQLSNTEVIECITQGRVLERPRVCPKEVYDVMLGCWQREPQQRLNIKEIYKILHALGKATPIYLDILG
Chain of BDNF/NT-3 growth factors receptor (Homo sapiens) (Q16620 32-822 limits assumed): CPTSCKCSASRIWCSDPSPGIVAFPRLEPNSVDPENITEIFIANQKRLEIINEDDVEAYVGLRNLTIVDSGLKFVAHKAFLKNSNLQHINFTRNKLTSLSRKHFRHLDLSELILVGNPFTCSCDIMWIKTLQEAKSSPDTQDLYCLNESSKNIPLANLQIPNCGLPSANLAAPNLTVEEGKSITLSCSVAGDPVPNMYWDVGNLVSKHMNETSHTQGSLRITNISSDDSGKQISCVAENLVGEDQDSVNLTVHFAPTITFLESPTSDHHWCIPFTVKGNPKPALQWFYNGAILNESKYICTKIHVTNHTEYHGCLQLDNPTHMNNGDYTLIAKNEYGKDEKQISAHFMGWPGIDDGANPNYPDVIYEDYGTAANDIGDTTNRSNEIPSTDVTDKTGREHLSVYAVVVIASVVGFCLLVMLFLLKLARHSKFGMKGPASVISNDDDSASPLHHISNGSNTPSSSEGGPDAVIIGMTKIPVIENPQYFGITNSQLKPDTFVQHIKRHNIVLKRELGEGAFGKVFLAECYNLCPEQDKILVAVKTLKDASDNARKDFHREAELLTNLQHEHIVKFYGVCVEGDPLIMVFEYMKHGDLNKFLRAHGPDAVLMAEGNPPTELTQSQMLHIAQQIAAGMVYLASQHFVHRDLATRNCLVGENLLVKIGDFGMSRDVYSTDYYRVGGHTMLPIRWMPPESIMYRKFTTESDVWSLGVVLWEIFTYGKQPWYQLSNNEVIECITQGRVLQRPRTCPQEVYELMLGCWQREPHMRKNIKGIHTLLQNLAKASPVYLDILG
Chain of Non-receptor tyrosine-protein kinase TYK2 (Homo sapiens) (P29597 whole entry): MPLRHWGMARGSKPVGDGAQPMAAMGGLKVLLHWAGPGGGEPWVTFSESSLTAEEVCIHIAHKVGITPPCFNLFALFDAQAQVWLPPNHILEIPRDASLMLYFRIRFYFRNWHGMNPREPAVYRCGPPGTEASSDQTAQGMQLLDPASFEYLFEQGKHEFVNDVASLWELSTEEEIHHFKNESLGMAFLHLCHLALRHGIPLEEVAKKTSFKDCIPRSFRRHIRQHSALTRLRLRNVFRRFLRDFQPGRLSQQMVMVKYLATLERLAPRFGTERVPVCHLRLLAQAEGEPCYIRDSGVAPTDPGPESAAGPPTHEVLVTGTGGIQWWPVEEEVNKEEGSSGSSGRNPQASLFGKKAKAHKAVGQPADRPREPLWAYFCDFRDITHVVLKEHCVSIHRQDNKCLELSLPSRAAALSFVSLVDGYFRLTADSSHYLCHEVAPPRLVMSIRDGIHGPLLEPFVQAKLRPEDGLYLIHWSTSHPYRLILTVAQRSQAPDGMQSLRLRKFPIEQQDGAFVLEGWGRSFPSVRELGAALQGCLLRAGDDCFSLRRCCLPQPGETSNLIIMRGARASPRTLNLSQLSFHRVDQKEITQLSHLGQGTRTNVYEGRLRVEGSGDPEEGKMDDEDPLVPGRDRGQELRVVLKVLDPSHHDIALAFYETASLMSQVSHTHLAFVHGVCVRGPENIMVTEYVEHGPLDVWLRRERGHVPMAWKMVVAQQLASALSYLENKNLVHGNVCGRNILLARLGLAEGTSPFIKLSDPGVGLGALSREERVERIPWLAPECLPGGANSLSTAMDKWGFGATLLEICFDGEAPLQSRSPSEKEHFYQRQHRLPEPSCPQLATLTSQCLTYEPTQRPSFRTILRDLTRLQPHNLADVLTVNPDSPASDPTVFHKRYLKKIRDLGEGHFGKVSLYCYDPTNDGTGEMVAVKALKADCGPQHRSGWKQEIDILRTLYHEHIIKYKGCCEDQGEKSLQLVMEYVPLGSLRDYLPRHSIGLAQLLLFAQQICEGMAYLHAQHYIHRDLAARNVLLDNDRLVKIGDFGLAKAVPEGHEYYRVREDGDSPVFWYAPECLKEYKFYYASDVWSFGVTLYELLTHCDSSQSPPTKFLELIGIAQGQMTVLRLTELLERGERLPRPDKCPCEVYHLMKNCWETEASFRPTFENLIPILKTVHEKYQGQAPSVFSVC

Structure (SMILES)	inhibition [1]	inhibition [2]	inhibition [3]	inhibition [4]	inhibition [5]	inhibition [6]	inhibition [7]	inhibition [8]	inhibition [9]	inhibition [10]
Cc1cc(O)cc(C)c1/C=C/c1cncc(C(=O)OC(C)(C)C)c1	2.95%	2.88%	5.2%	2.87%	5.85%	8.06%	36.9%	-0.75%	4.42%	2.02%
Cc1c2ccc(N(C)c3ccnc(Nc4cccc(S(N)(=O)=O)c4)n3)cc2nn1C	7.91%	4.05%	9.82%	4.05%	11.1%	20.5%	59.4%	-3.68%	29.9%	11.7%
CN(C)CCNC(=O)Nc1ccc(N(C)c2ccnc(Nc3ccc(CS(C)(=O)=O)cc3)n2)cc1	7.1%	2.82%	9.09%	4.45%	11.9%	8.39%	34.3%	-2.14%	11.4%	13.7%
O=C(O[C@H]1CN[C@H](C#Cc2cc3ncnc(Nc4ccc5c(cnn5Cc5ccccc5)c4)c3s2)C1)N1CCOCC1	2.5%	-1.64%	-0.38%	-0.59%	1.3%	0.8%	2.69%	1.26%	6.25%	1.41%
CS(=O)(=O)Nc1ccc(-c2cc(-c3ccccc3)cc(C(N)=O)c2N)cc1	3.74%	1.96%	2.61%	1.09%	0.08%	0.48%	2.13%	-1.8%	3.01%	1.29%
CCS(=O)(=O)c1ccc(OC)c(Nc2ncc(-c3cccc(C(C)=O)c3)o2)c1	9.16%	4.28%	20.5%	4.38%	29.4%	13%	50.5%	-3.16%	8.55%	2.45%
CN1CCC(C(=O)Nc2n[nH]c3nc(-c4ccc(O)cc4)c(Br)cc23)CC1	1.2% and 2.04%	2.51% and 1.42%	3.32% and 2.74%	3.04% and 2.59%	4.91% and 0.79%	-0.5% and 4.86%	-0.68% and 3.3%	-2.31% and 0.31%	19% and 6.37%	-1.93% and 2.95%
CCn1c(-c2nonc2N)nc2cncc(C(=O)NCCNC)c21	3.09%	3.03%	5.31%	3.96%	3.4%	-1.02%	1.12%	-3.39%	10.5%	3.09%
Fc1ccc(Nc2nccc(-c3c(-c4ccc(C(F)(F)F)cc4)nn4ncccc34)n2)cc1F	1.59%	2.27%	2.56%	3.55%	2.83%	2.95%	4.27%	-3.95%	8.25%	3.59%
CCS(=O)(=O)c1ccc(OC)c(Nc2ncc(-c3cccc(F)c3)o2)c1	42.8%	10%	47.2%	12%	48.1%	17.2%	56%	-0.94%	8.85%	7.01%
CC1(C)CC(n2cnc(-c3ccc(F)cc3)c2-c2ccnc(N)n2)CC(C)(C)N1	0.77%	1.16%	2.03%	0.21%	2.79%	0.09%	0.75%	1%	1.53%	-0.03%
COc1cc(N2CCN(C(C)C)CC2)ccc1Nc1nc(Nc2cccc(F)c2C(=O)O)c2cc[nH]c2n1	0.85%	3.78%	6.6%	2.64%	4.58%	1.98%	3.5%	-3.16%	77.3%	3.47%
NS(=O)(=O)c1ccc(N/N=C2\C(=O)Nc3cccc(CCc4ccncc4)c32)cc1	19.1%	17%	45.4%	17.3%	41.9%	2.92%	8.22%	-0.26%	38.7%	28.1%
O=C(O[C@H]1CN[C@H](C#Cc2cc3ncnc(Nc4ccc(OCc5cccc(F)c5)c(Cl)c4)c3s2)C1)N1CCOCC1	0.52%	3.03%	5.79%	2.99%	7.73%	1.89%	1.16%	-6.96%	13%	1.79%
CC1=C(C(=O)Nc2ccc3[nH]ncc3c2)C(c2ccc(F)cc2)N=C(c2ccc(C(F)(F)F)nc2)N1 (stereo not given)	4.07%	1.02%	1.46%	2.88%	3.8%	3.02%	4.16%	-0.65%	-4.56%	4.97%
NC(=O)c1ccc2c(-c3ccnc(NCCCO)n3)c(-c3ccc(F)cc3)nn2c1	2.24%	3.11%	2.83%	3.99%	2.98%	9.73%	38.4%	-3.98%	12.1%	1.36%

Structure (SMILES)	inhibition [1]	inhibition [2]	inhibition [3]	inhibition [4]	inhibition [5]	inhibition [6]	inhibition [7]	inhibition [8]	inhibition [9]	inhibition [10]
COC(=O)Nc1nc2ccc(Oc3ccc(NC(=O)Nc4cc(C(F)(F)F)ccc4F)cc3)cc2s1	81.5%	24.9%	61%	25.7%	88.5%	1.96%	2.35%	-0.09%	9.84%	1.12%
CC1=C(C(=O)Nc2ccc3[nH]nc(C)c3c2)C(c2ccc(C(F)(F)F)cc2)CC(=O)N1 (stereo not given)	3.25%	1%	3.58%	2.43%	6.4%	3.55%	6.06%	0.25%	-0.26%	17.9%
COC(=O)Nc1nc2cc(Oc3ccc(NC(=O)Nc4ccccc4)cc3)ccc2[nH]1	0.28%	1.72%	3.06%	4.04%	7.05%	1.84%	1.98%	-2.96%	4.66%	2.47%
COc1cc(Nc2ncc(-c3ccccc3)o2)cc(OC)c1	19.7%	8.32%	35.2%	6.57%	30.5%	-1%	8.54%	-5.97%	11.9%	5.61%
Fc1cccc(COc2ccc(Nc3ncncc3C#Cc3ccccc3)cc2Cl)c1	2.13%	2.56%	5.8%	2.81%	6.63%	1.94%	3.56%	-4.7%	8.47%	2.33%
CNC(=O)c1ncccc1Nc1nc(Nc2cc3c(cc2OC)CCCN3C(=O)CN(C)C)nc2[nH]ccc12	6.12%	3.17%	5.34%	2.2%	5.36%	3.73%	1.5%	-3.3%	35.2%	2.64%
COc1cccc(Nc2nccc(-c3cnn4ncccc34)n2)c1	17.4%	6.68%	34.1%	7.22%	37.6%	2.32%	15.5%	-4.06%	22.8%	11.9%
Nc1ncnc2occ(-c3ccc(NC(=O)Nc4cc(C(F)(F)F)ccc4F)cc3)c12	89.2% and 97%	54.8% and 40.6%	90.7% and 88.5%	52.9% and 39.5%	92.8% and 85.3%	3.14% and 1.59%	5.09% and 0.12%	-1.29% and 0.57%	21.4% and 7.71%	3.16% and -1.11%
NS(=O)(=O)c1ccc(N/N=C2\C(=O)Nc3ccc(C(=O)NCc4ccncc4)cc32)cc1	33.7%	13%	60%	19.2%	66.2%	2.66%	5.17%	-8.31%	69.2%	6.11%
Cc1ccc(-c2cc3c(NC(=O)C4CC4)ncnc3o2)cc1	1.15%	1.73%	4.58%	2.91%	4.4%	3.92%	8.76%	-1.91%	10.2%	3.75%
COc1ccc(Nc2ncc(-c3ccccc3)o2)cc1OC	14.1%	2.88%	27.1%	2.7%	27.1%	4.28%	17.8%	0.66%	1.06%	9.76%
CN1CCN(Cc2ccc(-c3cc4ncnc(Nc5ccc(OCc6cccc(F)c6)c(Cl)c5)c4s3)o2)CC1	3.16% and 2.15%	3.04% and 3.64%	2.54% and 4.97%	2.27% and 4.29%	3.84% and 5.78%	-1.05% and 3.1%	5.76% and 4.28%	-2.41% and -3.9%	8.37% and 11.4%	1.75% and 2.97%
CNC(=O)c1cncc(/C=C/c2ccccc2C)c1	1.73%	2.61%	4.3%	3.82%	5.34%	6.85%	24.5%	-2.79%	11.7%	1.35%
COc1c(C(N)=O)cc(-c2ccc(Cl)cc2)cc1-c1ccc(S(N)(=O)=O)cc1	4.22%	2.88%	3.12%	2.54%	2.2%	9.73%	4.4%	-0.68%	12.9%	2.86%
COc1cccc(-n2ncc3c(N/N=C/c4ccc(C(=O)NCCN(C)C)cc4)ncnc32)c1	12.1%	5.53%	26.5%	3.96%	20.7%	7.49%	29.4%	-5.03%	11.6%	8.37%
